Test results from PubChem BioAssay.
“And” between values parts separate entries of the source, which are not always exact repeats. Equal entries are not always repeated. Results filed as inconclusive are left out. The source made the active and inactive calls.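 The calls were made as follows, unless noted: active = compounds whose cell count with miR-34 switched on is under 0.7 times the count with it off; inactive = the rest.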

Legend:
[1] = Wnt pathway potentiators raising nuclear beta-catenin – imaging, WNT3A-conditioned medium, mouse C2C12, NPC library, primary screen (AID 1117326; in the data active = nuclear beta-catenin stimulation mostly above about 4.2%, no sharp cut-off; inactive = mostly below about 10%; also: reference of the scale not given here); details: stronger effect = higher value
[2] = stimulators of insulin release from INS-1E, primary screen, cell-based, 5 mM glucose, NPC library (AID 1117329;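 active = compound raises insulin release from rat beta cells at 5 mM glucose, no numeric limit stated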; also: reference of the scale not given here); details: rat INS-1E insulin secretion, at 10 µM, stronger effect = higher value
[3] = growth inhibition of GSK3B-pretreated HCT116 cells – cell-based, CellTiter-Glo, 0.2 to 20 µM (AID 1117336;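 active = compounds lowering colon cancer cell viability after pretreatment blocking the GSK3B kinase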); details: HCT116 viability after GSK3B inhibitor, at 20 µM, stronger effect = higher value
[4] = inhibition of endothelial tube formation, primary screen, imaging, VEGF stimulated, CD31 staining, tube area, NPC library (AID 1117340;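 active = compound that reduces growth-factor-driven endothelial tube area in a mixed cell culture, no cutoff stated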); details: VEGF-stimulated ADSC/ECFC co-culture, at 10 µM, stronger effect = higher value
[5] = GLP1 release stimulators, primary, NCI-H716, NPC library (AID 1117341;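 active = compound raises GLP1 secretion from the human gut endocrine cells, with no numeric limit stated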; also: reference of the scale not given here); details: NCI-H716 cells, at 10 µM, stronger effect = higher value
[6] = HCT116 colon cancer cell growth inhibition, primary screen, CellTiter-Glo luminescence, NPC library (AID 1117342;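 active = compounds that lower survival of HCT116 colon cancer cells in the luminescence readout, no numeric limit stated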); details: at 20 µM (top of the series)
[7] = reduced SW480 viability measured with CellTiter-Glo, NPC library, primary (AID 1117343;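 active = compounds that lower viability of the colon cancer cells in the luminescence readout, with no numeric limit stated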); details: CellTiter-Glo luminescence; at 20 µM (top of the series) unless noted
[8] = NPC library primary testing for decreased DLD-1 cell viability via CellTiter-Glo (AID 1117346;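 active = compounds that lower survival of DLD-1 colon cancer cells in the luminescence readout, no cutoff given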); details: DLD-1 viability, CellTiter-Glo luminescence; at 20 µM (top of the series)
[9] = tested on: Aerobactin synthetase IucA (Klebsiella pneumoniae); test: inhibition of K. pneumoniae IucA enzyme – biochemical, Tocris library, absorbance (AID 1345561; call rule not given here;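 also: 100% = enzyme without compound and 0% = no enzyme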); details: purified IucA enzyme assay, absorbance (OD) read-out; stronger effect = lower value;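 tested at 8 µM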
[10] = viability loss with induced miR-34 in A549 – imaging, A549 dox-inducible miR-34, nuclei and caspase counts, primary screen (AID 1347080); details: A549 miR-34 inducible, Hoechst nuclei count, 48 h
[11] = galactose survival enhancers in mitochondrial complex I cybrids – cell-based, galactose medium, ATP luminescence, primary screen (AID 1645843;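 active = z-score of at least 1.8 in each of two replicates, scored against plate mean and spread of sample wells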;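 also: positive z means more ATP and so rescue of galactose-driven cybrid death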); details: complex I mutant cybrid cells, 72 h, stronger effect = higher value
[12] = viability loss in pontine glioma line – cell-based, SU-DIPG-XVII, MIPE5.0, CellTiter-Glo, qHTS, dose response (AID 1347060; cut-off not given, nearly all actives have AC50 up to about 26 µM); details: CellTiter-Glo ATP luminescence
[13] = viability loss in pontine glioma line – cell-based, SU-DIPG-XIII, MIPE4.0, CellTiter-Glo, qHTS, dose response (AID 1347061; cut-off not given, nearly all actives have AC50 up to about 37 µM;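 also: cells exposed to compound for 48 hours before readout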); details: CellTiter-Glo ATP luminescence
[14] = growth inhibition of DIPG cells – cell-based, MIPE5.0 library, qHTS (AID 1347068; cut-off not given, nearly all actives have IC50 up to about 30 µM); details: SU-DIPG-XXV viability
[15] = P. berghei load reduction in hepatocytes – cell-based, HepG2, luciferase luminescence, HepG2 viability, primary screen (AID 624349; in the data active = parasite load remaining mostly below about 12%, no sharp cut-off; inactive = mostly above about 10%;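 also: 100% = mean of DMSO negative control wells on the same plate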); details: P. berghei liver stage in HepG2, luciferase luminescence, concentration not given here; parasite load remaining: stronger effect = lower value; viability: measured here: HepG2 viability without parasites
[16] = stronger effect = lower value, cell number ratio, induced over uninduced
[17] = measured here: relative caspase fold change +Dox/-Dox
[18] = measured here: total cells with miR-34 induction, stronger effect = lower value
[19] = measured here: total cells without miR-34 induction

Row | SMILES | nuclear beta-catenin stimulation ([1]; at 10 µM) | nuclear beta-catenin stimulation ([1]; stimulation, at 2 µM) | insulin secretion stimulation [2] | viability decrease [3] | tube area decrease [4] | GLP1 secretion stimulation [5] | inhibition of viability [6] | viability decrease (inhibition) [7] | viability decrease (inhibition) [8] | remaining activity [9] | fold change [10, 16] | fold change [10, 17] | cell count [10, 18] | cell count [10, 19] | z-score [11] | outcome [12] | outcome [13] | outcome [14] | parasite load remaining [15] | viability [15]
1 | O=c1[nH]c2cc(C(F)(F)F)c(N3CCOCC3)cc2n(CP(=O)(O)O)c1=O | 1.2% (inactive) | -0.5% | 0.85% (inactive) | 17.9% (inactive) | -10.1% (inactive) | 1% (inactive) | 6.1% (inactive) | -13.4% (inactive) | 1.2% (inactive) | 126% (inactive) | 0.942 (inactive) | 1.52 | 9280 | 9850 | 0.07 (inactive) |  |  |  |  | 
2 | O=C1OC(OC(=O)c2cccnc2Nc2cccc(C(F)(F)F)c2)c2ccccc21 (stereo not given) | 21.1% (inactive) | 11% | 2.7% (inactive) | 17.5% (inactive) | 72.7% (active) | 1.3% (inactive) | 10.2% (inactive) | 115% (active) | 31.2% (inactive) | 120% (inactive) | 0.992 (inactive) | 1.33 | 7990 | 8060 | -0.625 (inactive) |  |  |  |  | 
3 | COC(=O)[C@@H]1CC2=CC(=O)CC[C@]2(C)[C@@]23O[C@@H]2C[C@@]2(C)[C@@H](CC[C@@]24CCC(=O)O4)[C@H]13 | -0.1% (inactive) | 1.3% | -0.55% (inactive) | -0.7% (inactive) | 23.1% (inactive) | -1.5% (inactive) | -5.5% (inactive) | 24.4% (inactive) | -7.2% (inactive) | 96.4% (inactive) | 0.96 (inactive) | 1.45 | 9220 | 9600 | -0.005 (inactive) | inactive | inactive | inactive |  | 
4 | Cc1cc(C)c(/C=C2\C(=O)Nc3ccccc32)[nH]1 | 9.9% (inactive) | 0.7% | -0.8% (inactive) | 20.1% (inactive) | 99.7% (active) | 12.8% (inactive) | -18.7% (inactive) | 48.7% (inactive) | 37.2% (inactive) | 104% (inactive) | 1.05 (inactive) and 0.921 (inactive) and 0.87 (inactive) | 0.773 and 1.14 and 1.43 | 4600 and 5070 and 6640 | 4380 and 5510 and 7630 | 0.06 (inactive) and 0.095 (inactive) |  |  |  | 27.2% (inactive) | 69.7%
5 | OCC(CO)N[C@H]1C[C@](O)(CO)[C@@H](O)[C@H](O)[C@H]1O | 3.1% (inactive) | 5.1% | -1.5% (inactive) | -12.8% (inactive) | 7.6% (inactive) | 1.9% (inactive) | 5.5% (inactive) | 27.3% (inactive) | 1.55% (inactive) | 123% (inactive) | 0.876 (inactive) | 1.87 | 8920 | 10200 | 0.245 (inactive) |  |  |  |  | 
